Measured values from PubChem BioAssay AID602241 (Southern Research Specialized Biocontainment Screening …, 2012).
Measured potencies and affinities stand elsewhere. Calls of active or inactive are those of the source. How the calls were made is not given here.

Assay: Confirmatory cell based cytopathic effect inhibition, VEEV TC 83 infected cells (AID 602241)

| Structure (SMILES) | outcome |
| --- | --- |
| O=C(Oc1ccc2ccccc2c1Br)N1CCCCCC1 | inactive |
| O=c1c2cc([N+](=O)[O-])ccc2nc(CN2CCN(c3ccccc3)CC2)n1-c1ccccc1F | inactive |
